# Values without a mark were called inactive. The rule behind the calls is not given here.
# Test system: HIV-1 nucleocapsid protein NCp7 (binding to TG oligonucleotide)
# Experiment: HIV Nucleocapsid (AID 346);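 note: potency is for inhibitors that block NC binding and lower polarization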
# Settings: HIV-1 NC / fluorescein-TGTGTGTG probe, fluorescence polarization
# In short: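 HIV-1 NC (100 nM) binding to fluorescein-labelled ssDNA TG4xF (10 nM) in Hepes pH 7.5, 250mM NaCl, 1uM ZnCl2, TCEP and 2-mercaptoethanol; compounds pin-transferred, 1 hr room temperature, fluorescence polarization read on CCD imager.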
# Potency is the fitted concentration of half-maximal effect.
row,Compound,Potency
1,COc1ccccc1CNc1ccnc(-c2ccccc2CN(C)C)n1,> 20 µM
2,N#Cc1cccc(-c2cncnc2NCCc2cnc[nH]2)c1,> 20 µM
3,CN1CCN(c2ncc3nc(CCc4ccccc4)c(=O)n(CCc4ccccc4)c3n2)CC1,> 20 µM
4,O=c1c(-c2cc(F)cc(F)c2)nc2cnc(N3CCOCC3)nc2n1CCc1ccccc1,> 20 µM
5,N#Cc1ccccc1-c1ccc2ncnc(NC3CC3)c2c1,> 20 µM
6,COCC(=O)N1CCC[C@@]2(CCN(c3ncccn3)C2)C1,> 20 µM
7,CCNc1ncc2nc(C)c(=O)n(CCC#N)c2n1,> 20 µM
8,O=c1c(-c2cccs2)nc2cnc(N3CCNCC3)nc2n1Cc1cccs1,> 20 µM
9,COc1ccc(NC(=O)N2CCCC3(CCN(C(=O)c4cnccn4)CC3)C2)cc1,> 20 µM
10,CN(C)c1ncc2nc(-c3cccs3)c(=O)n(CCc3ccccc3)c2n1,> 20 µM
11,Cn1cccc1C(=O)N1CCC2(CC1)CCN(c1cccc(-c3ccccc3)c1)CC2,> 20 µM
12,O=C(c1cnccn1)N1CCC2(CC1)CN(Cc1cc(C(F)(F)F)cc(C(F)(F)F)c1)C2,> 20 µM
13,CC(=O)N1CCC2(CC1)CN(c1cccc(-c3ccccc3)c1)C2,> 20 µM
14,COCCn1c(=O)c(CCc2ccccc2)nc2cnc(Oc3ccc(OC)cc3)nc21,> 20 µM
15,CC(=O)N1CCC2(CC1)CN(c1ccccn1)C2,> 20 µM
16,Cc1nc2cnc(Nc3ccccc3)nc2n(C)c1=O,> 4 µM
17,COCCNc1cc(-c2ccccc2C(F)(F)F)ncn1,> 20 µM
18,COc1ccc(-c2nc3cnc(Oc4cccc(Cl)c4)nc3n(C[C@H]3CCCO3)c2=O)cc1,> 20 µM
19,O=c1c(-c2cccs2)nc2cnc(N3CCOCC3)nc2n1Cc1ccc(F)cc1,> 20 µM
20,COc1ccc(CNc2nc(-c3ccc(N(C)C)cc3)nc3ccccc23)c(OC)c1,> 20 µM

row,Compound,Potency
1,COc1ccc(CNc2nc(-c3ccccc3CN(C)C)nc3ccccc23)c(OC)c1,> 20 µM
2,c1ccc(C(c2ccccc2)N2CC[C@@]3(CCCNC3)C2)cc1,> 20 µM
3,COc1ccc2[nH]cc(CCNc3ncnc4ccc(-c5ccoc5)cc34)c2c1,> 20 µM
4,COc1ccc(C(=O)N2CCC3(CC2)CN(C(=O)Nc2ccccc2)C3)cc1,> 20 µM
5,Cc1cccc(CNc2ncncc2-c2cccnc2)c1,> 20 µM
6,CCNc1ncc2nc(-c3cc(F)cc(F)c3)c(=O)n(CCC#N)c2n1,19.8 µM
7,COc1ccc(C(=O)N2CCC3(CCCN(c4ccc(-c5ccccc5)cc4)C3)CC2)cc1,> 20 µM
8,CS(=O)(=O)Nc1cccc(-c2nc(Nc3ccccc3)c3ccccc3n2)c1,> 20 µM
9,Cn1cccc1C(=O)N1CCC2(CCCN(c3cccc(-c4ccccc4)c3)C2)CC1,> 20 µM
10,Cc1nc2cnc(N3CCOCC3)nc2n(C2CC2)c1=O,> 20 µM
11,COCC(=O)N1CCC2(CC1)CCN(C(=O)Nc1cccc(F)c1)CC2,> 20 µM
12,COc1ccc(NC(=O)N2CC3(CCN(C(C)=O)CC3)C2)cc1,> 20 µM
13,COC(=O)N1CCC2(CCCN(Cc3ccccc3)C2)CC1,> 20 µM
14,O=c1c(CCc2ccccc2)nc2cnc(Nc3ccccc3)nc2n1C[C@H]1CCCO1,> 20 µM
15,COc1ccc(Oc2ncc3ncc(=O)n(C4CC4)c3n2)cc1,> 20 µM
16,COc1ccccc1CCn1c(=O)cnc2cncnc21,> 20 µM
17,CN(C)Cc1ccccc1-c1nc(NCc2cccs2)c2ccccc2n1,> 20 µM
18,COc1ccc(Oc2ncc3nc(-c4ccc(F)cc4)c(=O)n(CCC#N)c3n2)cc1,> 20 µM
19,COc1cccc(Cn2c(=O)c(-c3cc(F)cc(F)c3)nc3cnc(N(C)C)nc32)c1,> 4 µM
20,CS(=O)(=O)N1CCC2(CC1)CN(C(c1ccccc1)c1ccccc1)C2,> 20 µM

# — PubChem BioAssay (NCATS)
